Measured values reported in PubChem BioAssay AID2283234 (EPA ToxCast).
Inconclusive results are not listed. Activity calls are given as the source filed them. Rule for the calls: active = hit-call score of the fitted dose curve at least 0.9, where 1 is the maximum; inconclusive = response in the unintended direction; inactive = score below 0.9.

These compounds were tested against human Dual Specificity Styrosine-Phosphorylation-Regulated Kinase 1A (DYRK1a), DYRK1A (gene 1859) (UniProt Q13627) (assay: NVS_ENZ_hDYRK1a: NovaScreen (NVS) Enzymatic Assay for human Dual Specificity Styrosine-Phosphorylation-Regulated Kinase 1A (DYRK1a)).
Method: NVS_ENZ_hDYRK1a is a biochemical, single-readout assay that uses extracted gene-proteins in a cell-free assay. Measurements were taken 1 hour after chemical dosing in a 96-well plate.NVS_ENZ_hDYRK1a is one of one assay component(s) measured or calculated from the NVS_ENZ_hDYRK1a assay. It is designed to make measurements of enzyme activity, a form of enzyme reporter, as detected with fluorescence intensity signals by Fluorescence and electrophoretic mobility shift technology.Data from the assay component NVS_ENZ_hDYRK1a was analyzed into 1 assay endpoint. This assay endpoint, NVS_ENZ_hDYRK1a, was analyzed in the positive analysis fitting direction relative to DMSO as the negative control and baseline of activity. Using a type of enzyme reporter, loss-of-signal activity can be used to understand changes in the enzymatic activity as they relate to the gene DYRK1A. Furthermore, this assay endpoint can be referred to as a primary readout, because this assay has produced multiple assay endpoints where this one serves a enzymatic activity function. To generalize the intended target to other relatable targets, this assay endpoint is annotated to the kinase intended target family, where the subfamily is dual-specific kinase.
Binding assays used specific radioligands (tritiated, iodinated) with non-radioactive competitive displacement ligands in agonist or antagonist protocols (as indicated) and various reference compounds and inhibitors to titrate specific binding to receptors and transporters. Most enzyme assays (CYPs, kinases, phosphatases, proteases, HDACs) used recombinant protein and specific substrates (fluorescence mostly, some colorimetric and radioactive) and inhibitors, followed by a biochemical separation of substrate and product. All assays for the biochemical HTS were initially run in duplicate at a single concentration (10 uM for CYP450 assays and 25 uM for all others). […] Each assay was run with positive and negative controls, and concurrent controls on every plate. The follow-up (secondary) screen tested active chemical-pairs in concentration series, as well as a few additional assays not tested in the primary screen, some selected negative inactives, and several cases re-run in the concentration series for confirmatory purposes.

Row | Compound | outcome | AC50
1 | CCCCOC(=O)c1ccccc1C(=O)OCCCC | inactive | 
2 | CNC(=O)ON=C(SC)C(=O)N(C)C | inactive | 
3 | O=C(Nc1ccccc1)Nc1cnns1 | inactive | 
4 | N#Cc1c(Cl)c(Cl)c(Cl)c(C#N)c1Cl | inactive | 
5 | Nc1c(Cl)cc([N+](=O)[O-])cc1Cl |  | 14.7 µM (active)
6 | N#Cc1c[nH]cc1-c1cccc2c1OC(F)(F)O2 | inactive | 
7 | O=C(O)c1nc(Cl)ccc1Cl | inactive | 
8 | CC1=NNC(=O)N(/N=C/c2cccnc2)C1 |  | 13.5 µM (active)
9 | CN(C)[C@@H]1C(=O)C(C(N)=O)=C(O)[C@@]2(O)C(=O)C3=C(O)c4c(O)cccc4[C@@](C)(O)[C@H]3[C@H](O)[C@@H]12 |  | 16.7 µM (active)
10 | O=C(Nc1ccccc1)Nc1ccnc(Cl)c1 |  | 25 µM (active)
11 | CCN(CC)C(=O)SCc1ccc(Cl)cc1 | inactive | 
12 | COP(N)(=O)SC (stereo not drawn) | inactive | 
13 | COc1cc(OC)nc(NC(=O)NS(=O)(=O)c2cc(NC=O)ccc2C(=O)N(C)C)n1 | inactive | 
